Measured values taken from PubChem BioAssay AID504465 (National Center for Advancing Translational Sciences (NCATS), 2011).
Screen size: about 2,100 compounds; about 210 (10%) were called active. Not shown: some 53% with an inconclusive outcome. Calls follow the shape of the dose curve; as a rule, active = well fitted inhibition curve with a large enough effect; inconclusive = small, poorly fitted or top-dose-only effect, or effect the other way; inactive = no such curve, though single readings can be large or run the other way. Some of the results follow.

test: IN Cell qHTS Assay for Inhibitors of the mTORC1 Signaling Pathway in MEF (Tsc2-/-, p53-/-) Cells: Sytravon; details: phospho-rpS6 immunofluorescence, 24 h; series mostly up to 38.3 µM; activity, negative = inhibition: at the top concentration; also: nearly all actives have a fitted effect of over 60% in size;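 as to activity, negative = inhibition: plate controls were DMSO wells for no effect and 7.5 nM rapamycin full pathway inhibition for full effect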
In short: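 Tsc2-/-, p53-/- MEFs (empty-vector) treated with compound 24 h at 37 degree Celsius, then fixed and stained for phospho-rpS6 Ser235/236 (Alexa-488) plus Hoechst. Reported as % positive cells, thresholds set against 7.5 nM rapamycin and DMSO wells.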
Potency is read from the fitted curve at half-maximal effect.

activity, negative = inhibition, inactive:
COc1ccc(-n2nnc(-c3nsc(NC(=O)c4ccc(C)c(C)c4)n3)c2C)cc1Cl -25.9%
Cc1ccc(-c2nn3c(=O)cc(CN4CCN(C(=O)Nc5cc(Cl)ccc5C)CC4)nc3s2)cc1 -27.1%
Cc1ccc(S(=O)(=O)C2(C(=O)Nc3ccc(C(C)C)cc3)CC2)cc1 23.2%
Nc1cc(=O)nc(SCC(=O)Nc2ccc(F)cc2)n1-c1ccc(Cl)cc1 9.49%
O=C(Nc1cccc(C(=O)N2CCN(c3ccc(Cl)cc3)CC2)c1)c1nsc2ccccc12 -20.5%
O=C(CCCCn1c(=O)[nH]c2ccsc2c1=O)N1CCN(c2cccc(Cl)c2)CC1 13.4%
Cc1ccc(-n2c(SCc3ccccc3C)nc3[nH]ncc3c2=O)cc1C 0%
COc1ccc(Nc2cc(C(=O)NCCCN(C)Cc3ccccc3)c3ccccc3n2)cc1OC 0%
COc1ccc(C)cc1NC(=O)c1oc2ccc(S(=O)(=O)N3CCC4(CC3)OCCO4)cc2c1C 6.25%
CCCN1C(=O)c2[nH]nc(-c3ccccc3O)c2C1c1ccc(OCc2ccccc2)c(OC)c1 (stereo not drawn) -29%
Cc1cc(C)cc(OCC(=O)Nc2ccc(-c3nc4ncccc4o3)cc2C)c1 -21.9%
COc1cccc(C(=O)Nc2ccccc2-c2nnc(-c3cccc(OC)c3)o2)c1 -24.5%
Cc1ccc(-c2csc(-c3cc4c([nH]c3=O)CC(c3ccccc3)CC4=O)n2)cc1 (stereo not drawn) 13.1%
Cc1ccc2occ(CC(=O)N(Cc3ccc(Cl)cc3)Cc3ccco3)c2c1 -22%
COc1cc(S(=O)(=O)NCCc2c(C)[nH]c3ccccc23)c(C)cc1C 27.6%
CCCc1cc(=O)oc2cc(C)c3c(-c4ccccc4)c(C)oc3c12 -1.83%
Cc1ccc(-n2cnc3cc(C(=O)NCCC4=CCCCC4)ccc32)cc1Cl 6.25%
COc1ccc(C(=O)Nc2cc(-c3nc4ccccc4s3)ccc2OC)cc1 -10.3%
Cc1ccc(NC(=O)/C=C\C(=O)N(c2ccc(C(C)C)cc2)C(C(=O)NCc2ccco2)c2ccc(F)cc2)cc1 (stereo not drawn) 6.25%
COc1ccc(-c2cc(C(=O)Nc3ccc4c(c3)OCO4)no2)cc1 -7.44%
CC(C)c1ccc(NC(=O)c2ccc3c(c2)CCCN3S(C)(=O)=O)cc1 -64.6%
O=C(Nc1cc(Cl)cc(Cl)c1)c1ccc(F)c(S(=O)(=O)N2CCCCCC2)c1 6.25%
CCOC(=O)c1c(NC(=O)c2ccc(S(=O)(=O)N3CCC(C)CC3)cc2)sc2c1CCN(C)C2 -15%
Cc1cccc(C(=O)Nc2ccccc2SCc2cc(=O)c3cccc(C)c3[nH]2)c1 -11.8%
COc1ccc(CCNC(=O)CCc2cn(Cc3ccc(F)cc3)c3ccccc23)cc1OC -22.2%
Cc1nnc(NC(=O)CSCc2cc(=O)c3ccccc3[nH]2)s1 14.3%
Cn1ncc2c(NCc3cccc(Cl)c3)ncnc21 6.25%
CCCCN(C)CC(O)Cn1cc(/C=C/C(=O)c2ccc(Br)cc2)c2ccccc21 (stereo not drawn) -16.9%
COc1ccc(N2C(=O)CCSC23C(=O)N(Cc2ccc(F)cc2)c2ccccc23)cc1Cl (stereo not drawn) -17.3%
CC(CNC(=O)c1ccc2nc(CCc3ccccc3)oc2c1)c1ccccc1 (stereo not drawn) -0.769%
CCC(C)NC(=O)c1ccc2c(c1)N=C(C)c1cc(C)ccc1S2 (stereo not drawn) 0.833%
CCCC(=O)C1=C(c2ccc(C)cc2)N(C(=O)CCC)n2cnnc2S1 -8.15%
O=C(Nc1ccc(Br)cc1F)c1cc(S(=O)(=O)NC2CCCC2)ccc1F 6.25%
Cc1nnc(SCC(=O)NCc2ccccc2F)c2nn(-c3ccc(Cl)cc3)c(C)c12 0%
Cc1ccc(NC(=O)C(Cc2c[nH]c3ccccc23)NC(=O)OC(C)(C)C)c(C)c1 (stereo not drawn) 30.2%
CCOc1ccc(-c2c(C)nn3c(C)c(C(=O)Nc4cccc(Cl)c4C)cnc23)cc1OCC -10.9%
CCc1ccc(NC(=O)c2ccc(F)c(S(=O)(=O)NC3CCCCCC3)c2)cc1 6.25%
CCCCOC(=O)c1ccc(NC(=O)Cc2coc3ccc(C(C)C)cc23)cc1 -1.11%

Potency, active:
CCc1nn(CC(=O)NCc2ccccc2Cl)c(=O)c2cccn12 3.29 µM
CCCCCC(=O)Nc1ccc(NC(=O)c2cc3ccccc3o2)c(OC)c1 18.5 µM
CCOc1ccc(-n2nc3ccc(NC(=O)c4ccc(-c5cccc(Cl)c5)o4)cc3n2)cc1 13.1 µM
CCCCOc1cccc(NC(=O)c2cccc(C(=O)Nc3cccc(OCCCC)c3)c2)c1 11.7 µM
CCOC(=O)Cn1c(=O)c2c(nc(N3CCOCC3)n2Cc2ccccc2)n(C)c1=O 8.26 µM
CCOc1ccc(C2CC(=O)c3c([nH]c(C(=O)OCc4ccccc4)c3C)C2)cc1 (stereo not drawn) 16.5 µM
CCCCS(=O)(=O)c1nc(-c2ccc(Br)cc2)cc(-c2ccccc2)c1C#N 3.29 µM
COc1ccc(CCN2C(=O)c3[nH]nc(-c4ccccc4O)c3C2c2cccc(OC)c2)cc1 (stereo not drawn) 20.7 µM
COc1ccc(C(=O)Nc2ccc3oc(-c4ccc5ccccc5c4)nc3c2)cc1Br 13.1 µM
CCCCS(=O)(=O)c1oc(-c2ccc(F)cc2)nc1S(=O)(=O)c1ccccc1 4.14 µM
